Screening data: PubChem BioAssay, Broad Institute
The full list was thinned out, with hits kept by preference.
MITF inh – inhibitors of MITF, primary screen, MITF inhibitor project, cell-based, luminescence | inhibition, % (test concentration not listed) | actives 0.28% (n = 37,000) | TRPM1 promoter luciferase, 24 h; in the data active = inhibition above about 85%; inconclusive = no clear call, values can overlap the other calls; inactive = below about 68%;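 also: human melanocyte line stably carrying TRPM1 promoter luciferase reporter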
STK33 kin inh – STK33 kinase inhibitors, primary screen, biochemical, luminescence, ADP-Glo, MBP substrate; Serine/threonine-protein kinase 33 (Homo sapiens), Q9BYT3; inhibition, % at 12.5 µM; actives 0.44% (n = 27,000); in the data active = inhibition above about 20%; inconclusive = no clear call, values can overlap the other calls
Target sequence (Q9BYT3 whole entry, looked up): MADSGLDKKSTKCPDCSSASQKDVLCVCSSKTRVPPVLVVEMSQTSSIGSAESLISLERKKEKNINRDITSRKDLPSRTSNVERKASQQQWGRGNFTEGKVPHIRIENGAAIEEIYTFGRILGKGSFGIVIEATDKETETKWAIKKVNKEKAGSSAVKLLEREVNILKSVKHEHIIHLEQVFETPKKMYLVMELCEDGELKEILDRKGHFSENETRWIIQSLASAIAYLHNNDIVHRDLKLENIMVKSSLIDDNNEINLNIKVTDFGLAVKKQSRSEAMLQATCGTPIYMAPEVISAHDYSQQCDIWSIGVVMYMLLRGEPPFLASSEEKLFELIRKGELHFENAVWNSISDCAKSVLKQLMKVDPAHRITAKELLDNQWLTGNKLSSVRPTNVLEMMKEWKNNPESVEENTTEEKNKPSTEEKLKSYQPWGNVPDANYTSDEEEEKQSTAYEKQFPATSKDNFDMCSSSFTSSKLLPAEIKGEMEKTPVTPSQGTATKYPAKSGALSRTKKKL
NOMO-1 viab – NOMO-1 AML cell viability reduction, primary screen, STK33 inhibitor project, CellTiter-Glo luminescence; actives 7.5% (n = 37,000); NOMO-1 AML viability, 72 h; inhibition, % (no concentration beside the values); AID 2330, 2010; in the data active = inhibition above about 80%; inconclusive = no clear call, values can overlap the other calls
p53 PUMA act – mutant p53 pathway re-activators, primary screen, cell-based, SW480, luciferase, single point, HTS | actives 1.5% (n = 28,000) | activation, % at 9.98 µM | AID 624151, 2012 | SW480 PUMA-promoter luciferase, p53 mutant reactivation; in the data active = activation above about 52%; inconclusive = no clear call, values can overlap the other calls
Each line names hits and unclear results; the compound was inactive in the other large screens.

Cc1ccc2c(c1)c1c(n2CCc2ccncc2)CCN(C)C1	none (no result: STK33 kin inh, p53 PUMA act)
C[C@@H]1CN([C@@H](C)CO)C(=O)Cc2cc(NS(=O)(=O)c3ccccc3)ccc2O[C@@H]1CN(C)Cc1ccc(C(F)(F)F)cc1	none (no result: p53 PUMA act)
O=C(COc1ccc(Cl)cc1Br)NCc1ccccn1	p53 PUMA act 75.7 (no result: MITF inh, NOMO-1 viab)
O=C(CSc1nc2ccccc2c(=O)[nH]1)Nc1ccccc1C(=O)c1ccccc1	none
Cc1nc2nc[nH]n2c(=O)c1NS(=O)(=O)c1ccc2c(c1)CCCC2	none
CCN(CC)CCNc1ccc(CO)c2sc3ccccc3c(=O)c12	NOMO-1 viab 102 (no result: p53 PUMA act)
Cc1ccc(CC(CC(=O)O)C(=O)Nc2ccccc2I)cc1 (configuration not stated)	none
COc1c(O)c(C(=O)CCc2ccccc2)c(OC)c(OC)c1OC	none
C[C@H](CO)N1C[C@H](C)[C@H](CN(C)C(=O)Nc2ccc(C(F)(F)F)cc2)Oc2c(NC(=O)C3CCCCC3)cccc2C1=O	NOMO-1 viab 95 (no result: STK33 kin inh, p53 PUMA act)
Cc1ccc(NC(=O)COc2ccc3cc(-c4ccc(F)cc4)c(=O)oc3c2)cc1	none
COc1ccc(S(=O)(=O)N(C)C[C@@H]2Oc3ccc(NC(=O)Nc4ccc(F)cc4)cc3CC(=O)N([C@H](C)CO)C[C@@H]2C)cc1	none (no result: p53 PUMA act)
Cc1nc(SCC(=O)c2ccc3c(c2)OCCO3)c2c3c(sc2n1)CCC3	none
C[C@@H]1CN([C@@H](C)CO)C(=O)c2cccc(NC(=O)Nc3ccc4c(c3)OCO4)c2O[C@H]1CN(C)Cc1ccc(C(=O)Nc2ccccc2N)cc1	NOMO-1 viab 126 (no result: STK33 kin inh, p53 PUMA act)
CCOc1ccc(NC(=O)C(C)Sc2nc3ccccc3s2)cc1 (configuration not stated)	none
Cc1ccc(S(=O)(=O)N(C)C[C@@H]2Oc3ccc(NC(=O)NC(C)C)cc3CC(=O)N([C@@H](C)CO)C[C@@H]2C)cc1	NOMO-1 viab 98 (no result: p53 PUMA act)
C[C@H]1CN([C@@H](C)CO)C(=O)c2cccc(NC(=O)Nc3ccc(C(F)(F)F)cc3)c2O[C@H]1CN(C)C(=O)Nc1ccccc1	NOMO-1 viab 103 (no result: STK33 kin inh, p53 PUMA act)
C[C@@H]1CN([C@H](C)CO)C(=O)Cc2cc(NS(=O)(=O)c3cccs3)ccc2O[C@@H]1CN(C)Cc1ccc(Oc2ccccc2)cc1	NOMO-1 viab 118 (no result: p53 PUMA act)
CCN1CCN(C(=O)C2CCCN2S(=O)(=O)c2cccc3nsnc23)CC1 (configuration not stated)	none
C[C@H]1CN([C@@H](C)CO)C(=O)Cc2cc(NC(=O)Nc3ccc(F)cc3)ccc2O[C@@H]1CN(C)Cc1ccc(Oc2ccccc2)cc1	NOMO-1 viab 107 (no result: STK33 kin inh, p53 PUMA act)
COC(=O)c1ccc([C@H]2C(C#N)=C(N)C(C#N)(C#N)C3=CCC(C(C)(C)C)C[C@@H]32)cc1 (some centres not stated)	NOMO-1 viab 115.6 (no result: STK33 kin inh, p53 PUMA act)
C[C@@H]1CN([C@@H](C)CO)C(=O)c2cccc(NC(=O)Nc3ccc4c(c3)OCO4)c2O[C@@H]1CN(C)Cc1ccc(C(=O)Nc2ccccc2N)cc1	NOMO-1 viab 142 (no result: STK33 kin inh, p53 PUMA act)
COc1cccc(NC(=O)CSc2nnc(-c3cccc(OC)c3)n2-c2ccc(Cl)cc2)c1	none
CCOC(=O)c1c(NC(=O)c2nc3nc(C)cc(C(F)F)n3n2)sc2c1CCCC2	none
COc1ccc(S(=O)(=O)Nc2cccc3c2O[C@@H](CN(C)Cc2ccc(Cl)c(Cl)c2)[C@@H](C)CN([C@H](C)CO)C3=O)cc1	NOMO-1 viab 115 (no result: STK33 kin inh, p53 PUMA act)
CCN(CC)c1ccc2cc(C(N)=O)c(=Nc3ccc(F)cc3)oc2c1	NOMO-1 viab 93.9 (no result: STK33 kin inh, p53 PUMA act)
C=C1C(=O)O[C@H]2C1[C@H](OC(=O)/C(=C/CO)COC(=O)/C(C)=C/CO)CC(=C)[C@@H]1CC(=O)[C@@H](C)[C@@H]12 (some centres not stated)	NOMO-1 viab 108.2
COC(=O)c1cc(C)nc(Sc2ccccc2NC(=O)Nc2ccc(Cl)cc2)n1	NOMO-1 viab 109 (no result: p53 PUMA act)
C[C@@H]1CCCCO[C@@H](CN(C)CC2CCCCC2)[C@@H](C)CN([C@H](C)CO)C(=O)c2cc(NC(=O)Nc3ccc(F)cc3)ccc2O1	NOMO-1 viab 115 (no result: p53 PUMA act)
Cc1ccc(C(=O)COc2cccc(NC(=O)c3ccc(Br)cc3)c2)cc1C	none
COC(=O)CCSc1ncnc2c1sc1nc(N3CCOCC3)c3c(c12)CCCC3	none
CC(C)NC(=O)Nc1ccc2c(c1)CC(=O)N([C@@H](C)CO)C[C@@H](C)[C@@H](CN(C)Cc1ccc(Oc3ccccc3)cc1)O2	NOMO-1 viab 89 (no result: p53 PUMA act)
C[C@H]1CN([C@@H](C)CO)C(=O)Cc2cc(NS(=O)(=O)c3ccc(Cl)cc3)ccc2O[C@H]1CN(C)Cc1ccc(Cl)c(Cl)c1	NOMO-1 viab 97 (no result: p53 PUMA act)
COc1ccc(NC(=O)CNC(=O)c2ccc(OC)c(OC)c2)cc1Cl	none
CC(C)(C)c1ccc(C(=O)C(C#N)=C2SCCCS2)cc1	NOMO-1 viab 109.5 (no result: STK33 kin inh, p53 PUMA act)
COc1c(O)cc2occ(-c3ccccc3O)c(=O)c2c1O	none (no result: p53 PUMA act)
CC(NS(=O)(=O)c1ccc(F)cc1)C(=O)Nc1ccc(Oc2ccccc2)cc1 (configuration not stated)	none
CCOc1ccc2sc(C=NC(C)CC)c(O)c2c1 (configuration not stated)	none (no result: STK33 kin inh, p53 PUMA act)
Cc1noc(C)c1S(=O)(=O)Nc1ccc2c(c1)C(=O)N([C@H](C)CO)C[C@H](C)[C@H](CN(C)Cc1ccc(C(=O)Nc3ccccc3N)cc1)O2	NOMO-1 viab 108 (no result: STK33 kin inh, p53 PUMA act)
COc1ccc(C(=O)Nc2ccccc2)cc1S(=O)(=O)Nc1cccnc1	none
C[C@@H]1CN([C@H](C)CO)C(=O)c2cccc(NC(=O)Nc3ccc4c(c3)OCO4)c2O[C@@H]1CN(C)Cc1ccc(-c2ccccc2)cc1	NOMO-1 viab 93.5 (no result: STK33 kin inh, p53 PUMA act)
O=C(COc1ccc(Cl)cc1Br)Nc1cccnc1	p53 PUMA act inconclusive
CC1(C)c2ccccc2N(CCC(N)=O)C12C=Cc1c(ccc3ccccc13)O2 (configuration not stated)	NOMO-1 viab 87.9 (no result: STK33 kin inh, p53 PUMA act)
C[C@H](CO)N1C[C@H](C)[C@H](CN(C)Cc2ccc(Cl)c(Cl)c2)Oc2ccc(NC(=O)Nc3cccc4ccccc34)cc2CC1=O	none (no result: p53 PUMA act)
Cc1ccc(-c2csc3nnc(SCC(=O)Nc4ccc5c(c4)OCCO5)n23)cc1	none
COc1ccc(S(=O)(=O)N(CCO)c2ccccc2CN(C)C/C=C/c2ccc(Cl)cc2)cc1	NOMO-1 viab 83 (no result: p53 PUMA act)
